Among the data in ChEMBL document CHEMBL1961873, “Compounds: GSK PKIS; Assays: Nanosyn kinase panel” (2012) are inhibition values, retold here.

The target of experiment [1] is T1, Serine/threonine-protein kinase D2 (Homo sapiens) (UniProt Q9BZL6).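 Further: mean value of PRKD2 inhibition, from the GSK PKIS screening panel.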
T1 sequence (whole entry): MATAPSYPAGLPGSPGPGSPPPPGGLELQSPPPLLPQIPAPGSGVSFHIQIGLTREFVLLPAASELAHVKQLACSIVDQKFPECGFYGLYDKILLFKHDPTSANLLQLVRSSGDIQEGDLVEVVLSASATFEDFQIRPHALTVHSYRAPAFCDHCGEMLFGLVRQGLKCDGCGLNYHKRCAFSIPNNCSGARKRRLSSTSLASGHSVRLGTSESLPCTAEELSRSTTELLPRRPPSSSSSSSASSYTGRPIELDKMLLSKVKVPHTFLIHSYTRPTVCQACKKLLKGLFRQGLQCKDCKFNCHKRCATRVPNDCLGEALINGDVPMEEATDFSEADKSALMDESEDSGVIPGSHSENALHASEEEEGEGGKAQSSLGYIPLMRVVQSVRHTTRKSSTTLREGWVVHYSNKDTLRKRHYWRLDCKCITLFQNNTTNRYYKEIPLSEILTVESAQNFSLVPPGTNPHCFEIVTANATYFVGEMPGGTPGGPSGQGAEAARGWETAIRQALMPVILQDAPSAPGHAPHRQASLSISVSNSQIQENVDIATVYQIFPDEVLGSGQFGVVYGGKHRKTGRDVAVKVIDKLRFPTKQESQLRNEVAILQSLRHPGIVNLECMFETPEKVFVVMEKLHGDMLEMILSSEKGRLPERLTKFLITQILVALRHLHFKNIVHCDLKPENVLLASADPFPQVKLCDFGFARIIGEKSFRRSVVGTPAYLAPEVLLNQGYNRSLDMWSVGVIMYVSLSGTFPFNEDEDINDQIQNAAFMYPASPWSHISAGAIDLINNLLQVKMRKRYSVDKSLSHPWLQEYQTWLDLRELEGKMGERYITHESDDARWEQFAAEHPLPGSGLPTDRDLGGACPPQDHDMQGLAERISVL
Conditions: at 1 µM.

For experiment [2], the target named is T2, Serine/threonine-protein kinase D3 (Homo sapiens) (UniProt O94806).
T2 sequence (whole entry): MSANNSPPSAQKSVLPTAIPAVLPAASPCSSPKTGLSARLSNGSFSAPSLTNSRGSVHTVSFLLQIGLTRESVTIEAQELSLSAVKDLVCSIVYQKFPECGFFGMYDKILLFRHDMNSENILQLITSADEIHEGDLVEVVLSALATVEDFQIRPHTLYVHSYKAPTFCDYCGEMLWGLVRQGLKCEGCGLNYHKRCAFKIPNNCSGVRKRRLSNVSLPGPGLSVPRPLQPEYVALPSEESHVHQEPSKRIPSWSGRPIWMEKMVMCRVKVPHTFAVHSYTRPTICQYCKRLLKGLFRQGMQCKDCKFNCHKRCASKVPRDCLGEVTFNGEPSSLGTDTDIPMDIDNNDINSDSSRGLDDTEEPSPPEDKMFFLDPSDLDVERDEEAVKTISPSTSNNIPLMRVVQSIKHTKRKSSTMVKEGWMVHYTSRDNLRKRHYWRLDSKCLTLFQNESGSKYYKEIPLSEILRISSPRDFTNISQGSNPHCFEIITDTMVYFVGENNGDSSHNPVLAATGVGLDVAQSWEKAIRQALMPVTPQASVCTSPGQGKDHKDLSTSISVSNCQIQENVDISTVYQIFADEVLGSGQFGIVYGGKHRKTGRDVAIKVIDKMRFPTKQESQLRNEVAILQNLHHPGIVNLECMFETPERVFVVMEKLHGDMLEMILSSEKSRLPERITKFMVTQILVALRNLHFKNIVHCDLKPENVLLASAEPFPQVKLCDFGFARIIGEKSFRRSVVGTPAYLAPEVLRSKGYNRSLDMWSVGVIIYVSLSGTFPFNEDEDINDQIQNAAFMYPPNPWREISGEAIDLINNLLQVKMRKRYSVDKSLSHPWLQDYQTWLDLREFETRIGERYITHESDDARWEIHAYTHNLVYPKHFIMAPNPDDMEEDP
Conditions: at 0.1 µM.

For experiment [3], the target named is T2, Serine/threonine-protein kinase D3 (Homo sapiens). Particulars: at 1 µM.
The target of experiment [4] is T3, cGMP-dependent protein kinase 1 (Homo sapiens) (UniProt Q13976).
T3 sequence (whole entry): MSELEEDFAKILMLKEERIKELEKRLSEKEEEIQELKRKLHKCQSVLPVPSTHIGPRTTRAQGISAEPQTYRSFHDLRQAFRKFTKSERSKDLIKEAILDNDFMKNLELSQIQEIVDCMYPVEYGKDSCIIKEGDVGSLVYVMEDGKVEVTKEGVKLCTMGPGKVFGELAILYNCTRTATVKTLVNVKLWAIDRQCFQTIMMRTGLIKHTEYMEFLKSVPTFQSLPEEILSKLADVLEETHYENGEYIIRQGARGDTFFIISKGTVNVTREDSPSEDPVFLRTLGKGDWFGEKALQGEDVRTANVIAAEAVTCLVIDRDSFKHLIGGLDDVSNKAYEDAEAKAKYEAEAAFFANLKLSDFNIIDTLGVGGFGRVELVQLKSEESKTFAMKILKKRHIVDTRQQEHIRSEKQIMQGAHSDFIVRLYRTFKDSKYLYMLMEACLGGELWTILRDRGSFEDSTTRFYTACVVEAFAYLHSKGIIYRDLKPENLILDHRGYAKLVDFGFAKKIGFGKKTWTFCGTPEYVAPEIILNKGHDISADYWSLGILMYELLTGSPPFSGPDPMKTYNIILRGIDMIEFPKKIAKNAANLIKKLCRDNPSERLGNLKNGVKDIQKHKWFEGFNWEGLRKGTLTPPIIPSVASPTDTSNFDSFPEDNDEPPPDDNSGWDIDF
Particulars: at 0.1 µM.

The target of experiment [5] is T3, cGMP-dependent protein kinase 1 (Homo sapiens). Particulars: at 1 µM.
Experiment [6] has as its target T4, cGMP-dependent protein kinase 2 (Homo sapiens) (UniProt Q13237).
T4 sequence (whole entry): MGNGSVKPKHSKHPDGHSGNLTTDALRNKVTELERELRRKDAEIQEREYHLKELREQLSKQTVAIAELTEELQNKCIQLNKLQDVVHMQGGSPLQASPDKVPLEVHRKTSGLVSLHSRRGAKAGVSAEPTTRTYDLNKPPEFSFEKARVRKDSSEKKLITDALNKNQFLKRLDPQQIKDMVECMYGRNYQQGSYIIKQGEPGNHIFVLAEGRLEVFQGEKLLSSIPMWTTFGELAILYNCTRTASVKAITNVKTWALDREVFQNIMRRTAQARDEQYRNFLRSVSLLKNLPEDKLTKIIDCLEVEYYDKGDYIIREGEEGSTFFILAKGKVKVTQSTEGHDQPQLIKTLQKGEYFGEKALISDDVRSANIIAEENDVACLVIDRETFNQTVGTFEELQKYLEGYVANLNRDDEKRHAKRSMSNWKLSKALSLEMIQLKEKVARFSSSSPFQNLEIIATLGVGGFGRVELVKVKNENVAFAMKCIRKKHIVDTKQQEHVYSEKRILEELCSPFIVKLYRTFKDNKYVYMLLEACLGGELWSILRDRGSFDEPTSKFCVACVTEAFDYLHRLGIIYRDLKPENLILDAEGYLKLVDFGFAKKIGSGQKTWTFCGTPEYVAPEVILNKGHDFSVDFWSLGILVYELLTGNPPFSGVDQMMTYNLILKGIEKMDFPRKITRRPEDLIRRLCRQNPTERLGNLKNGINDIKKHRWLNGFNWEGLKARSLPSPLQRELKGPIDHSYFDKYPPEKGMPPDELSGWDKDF
Conditions: at 0.1 µM.

Experiment [7] deals with T4, cGMP-dependent protein kinase 2 (Homo sapiens). Particulars: at 1 µM.
In experiment [8] the target is T5, cAMP-dependent protein kinase catalytic subunit PRKX (Homo sapiens) (UniProt P51817).
T5 sequence (whole entry): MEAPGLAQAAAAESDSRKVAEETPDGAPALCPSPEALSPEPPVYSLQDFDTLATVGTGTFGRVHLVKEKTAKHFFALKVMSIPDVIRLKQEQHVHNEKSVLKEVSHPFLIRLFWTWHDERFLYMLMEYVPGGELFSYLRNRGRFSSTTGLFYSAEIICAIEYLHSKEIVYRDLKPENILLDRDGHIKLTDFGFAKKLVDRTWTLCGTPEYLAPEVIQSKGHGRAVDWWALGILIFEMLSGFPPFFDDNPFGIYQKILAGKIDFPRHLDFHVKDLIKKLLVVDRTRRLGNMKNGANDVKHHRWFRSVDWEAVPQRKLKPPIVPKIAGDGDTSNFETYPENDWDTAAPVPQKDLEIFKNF
Conditions: at 0.1 µM.

Experiment [9] addresses T5, cAMP-dependent protein kinase catalytic subunit PRKX (Homo sapiens). Conditions: at 1 µM.
Experiment [10] deals with Rho-associated protein kinase 1 (Homo sapiens) (UniProt Q13464). Conditions: at 0.1 µM.
Experiment [11] has the same target. Conditions: at 1 µM.
In experiment [12] the target is Rho-associated protein kinase 2 (Homo sapiens) (UniProt O75116). Conditions: at 0.1 µM.
The target is the same in experiment [13]. Conditions: at 1 µM.
For experiment [14], the target named is Ribosomal protein S6 kinase alpha-1 (Homo sapiens) (UniProt Q15418). Conditions: at 0.1 µM.
The target is the same in experiment [15]. Conditions: at 1 µM.
For experiment [16], the target named is Ribosomal protein S6 kinase alpha-3 (Homo sapiens) (UniProt P51812). Particulars: at 0.1 µM.
The target is the same in experiment [17]. Particulars: at 1 µM.
Experiment [18] addresses Ribosomal protein S6 kinase alpha-2 (Homo sapiens) (UniProt Q15349). Conditions: at 0.1 µM.
For experiment [19] the target is unchanged. Particulars: at 1 µM.
The target of experiment [20] is Ribosomal protein S6 kinase alpha-6 (Homo sapiens) (UniProt Q9UK32). Conditions: at 0.1 µM.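 Further: reported value is the mean inhibition of RSK4, from the GSK PKIS kinase inhibitor screen.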
Ribosomal protein S6 kinase alpha-6 (Homo sapiens), sequence (Q9UK32 whole entry): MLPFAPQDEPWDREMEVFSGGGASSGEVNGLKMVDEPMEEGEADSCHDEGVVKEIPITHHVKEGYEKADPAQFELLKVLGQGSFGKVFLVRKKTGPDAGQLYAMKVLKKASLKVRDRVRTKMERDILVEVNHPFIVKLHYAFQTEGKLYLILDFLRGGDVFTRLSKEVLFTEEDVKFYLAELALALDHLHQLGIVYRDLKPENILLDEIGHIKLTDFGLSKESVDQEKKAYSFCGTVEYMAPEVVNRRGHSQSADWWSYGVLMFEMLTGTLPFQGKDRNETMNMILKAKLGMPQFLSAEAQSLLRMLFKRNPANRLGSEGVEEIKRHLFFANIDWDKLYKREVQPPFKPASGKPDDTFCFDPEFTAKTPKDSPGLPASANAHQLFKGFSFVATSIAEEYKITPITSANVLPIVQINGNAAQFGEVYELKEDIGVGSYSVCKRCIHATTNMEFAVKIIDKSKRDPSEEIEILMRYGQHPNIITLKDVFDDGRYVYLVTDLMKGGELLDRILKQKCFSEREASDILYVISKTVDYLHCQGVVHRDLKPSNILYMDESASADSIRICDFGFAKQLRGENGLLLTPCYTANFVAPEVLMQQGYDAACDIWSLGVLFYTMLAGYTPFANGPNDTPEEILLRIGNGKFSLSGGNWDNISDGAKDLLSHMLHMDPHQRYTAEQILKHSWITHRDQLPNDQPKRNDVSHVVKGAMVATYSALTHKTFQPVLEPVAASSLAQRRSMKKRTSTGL

Ribosomal protein S6 kinase alpha-3 (Homo sapiens), sequence (P51812 whole entry): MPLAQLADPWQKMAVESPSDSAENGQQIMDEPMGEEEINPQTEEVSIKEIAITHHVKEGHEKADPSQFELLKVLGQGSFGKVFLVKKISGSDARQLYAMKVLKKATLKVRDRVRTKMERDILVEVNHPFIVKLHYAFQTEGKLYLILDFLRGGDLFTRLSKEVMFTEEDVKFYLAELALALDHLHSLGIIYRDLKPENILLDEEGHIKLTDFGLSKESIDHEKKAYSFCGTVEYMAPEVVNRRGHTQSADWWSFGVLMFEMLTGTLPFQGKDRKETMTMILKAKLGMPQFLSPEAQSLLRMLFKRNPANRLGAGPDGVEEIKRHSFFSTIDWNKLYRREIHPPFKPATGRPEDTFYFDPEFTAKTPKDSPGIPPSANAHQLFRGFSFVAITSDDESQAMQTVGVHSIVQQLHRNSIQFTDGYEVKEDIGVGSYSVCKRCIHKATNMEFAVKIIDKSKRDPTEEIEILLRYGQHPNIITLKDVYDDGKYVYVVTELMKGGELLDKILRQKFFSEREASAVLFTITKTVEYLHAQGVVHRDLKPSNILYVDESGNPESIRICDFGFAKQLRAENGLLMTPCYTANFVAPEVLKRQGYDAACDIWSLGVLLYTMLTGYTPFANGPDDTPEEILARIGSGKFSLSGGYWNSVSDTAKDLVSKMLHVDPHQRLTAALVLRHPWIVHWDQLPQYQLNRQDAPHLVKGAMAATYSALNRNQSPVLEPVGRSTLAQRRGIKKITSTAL
Ribosomal protein S6 kinase alpha-1 (Homo sapiens), sequence (Q15418 whole entry): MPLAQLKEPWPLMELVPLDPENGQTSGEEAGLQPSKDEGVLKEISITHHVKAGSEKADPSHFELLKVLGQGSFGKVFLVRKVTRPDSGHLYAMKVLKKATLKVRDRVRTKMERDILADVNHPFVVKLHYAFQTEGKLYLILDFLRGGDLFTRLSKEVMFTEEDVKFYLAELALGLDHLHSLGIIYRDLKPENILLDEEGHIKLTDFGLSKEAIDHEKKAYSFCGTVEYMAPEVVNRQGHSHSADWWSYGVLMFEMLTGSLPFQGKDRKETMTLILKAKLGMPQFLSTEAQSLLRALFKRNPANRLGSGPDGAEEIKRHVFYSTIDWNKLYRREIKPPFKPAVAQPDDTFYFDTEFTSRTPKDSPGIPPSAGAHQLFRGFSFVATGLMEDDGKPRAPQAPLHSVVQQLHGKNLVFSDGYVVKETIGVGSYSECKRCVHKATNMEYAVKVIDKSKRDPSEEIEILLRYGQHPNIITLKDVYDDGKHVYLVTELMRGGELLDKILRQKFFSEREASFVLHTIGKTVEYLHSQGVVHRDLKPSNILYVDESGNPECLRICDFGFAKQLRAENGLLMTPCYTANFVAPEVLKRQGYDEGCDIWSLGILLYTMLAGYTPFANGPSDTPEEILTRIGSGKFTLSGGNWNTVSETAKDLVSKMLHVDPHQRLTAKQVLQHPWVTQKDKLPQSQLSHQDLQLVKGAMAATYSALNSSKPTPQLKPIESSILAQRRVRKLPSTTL
Rho-associated protein kinase 2 (Homo sapiens), sequence (O75116 whole entry, looked up): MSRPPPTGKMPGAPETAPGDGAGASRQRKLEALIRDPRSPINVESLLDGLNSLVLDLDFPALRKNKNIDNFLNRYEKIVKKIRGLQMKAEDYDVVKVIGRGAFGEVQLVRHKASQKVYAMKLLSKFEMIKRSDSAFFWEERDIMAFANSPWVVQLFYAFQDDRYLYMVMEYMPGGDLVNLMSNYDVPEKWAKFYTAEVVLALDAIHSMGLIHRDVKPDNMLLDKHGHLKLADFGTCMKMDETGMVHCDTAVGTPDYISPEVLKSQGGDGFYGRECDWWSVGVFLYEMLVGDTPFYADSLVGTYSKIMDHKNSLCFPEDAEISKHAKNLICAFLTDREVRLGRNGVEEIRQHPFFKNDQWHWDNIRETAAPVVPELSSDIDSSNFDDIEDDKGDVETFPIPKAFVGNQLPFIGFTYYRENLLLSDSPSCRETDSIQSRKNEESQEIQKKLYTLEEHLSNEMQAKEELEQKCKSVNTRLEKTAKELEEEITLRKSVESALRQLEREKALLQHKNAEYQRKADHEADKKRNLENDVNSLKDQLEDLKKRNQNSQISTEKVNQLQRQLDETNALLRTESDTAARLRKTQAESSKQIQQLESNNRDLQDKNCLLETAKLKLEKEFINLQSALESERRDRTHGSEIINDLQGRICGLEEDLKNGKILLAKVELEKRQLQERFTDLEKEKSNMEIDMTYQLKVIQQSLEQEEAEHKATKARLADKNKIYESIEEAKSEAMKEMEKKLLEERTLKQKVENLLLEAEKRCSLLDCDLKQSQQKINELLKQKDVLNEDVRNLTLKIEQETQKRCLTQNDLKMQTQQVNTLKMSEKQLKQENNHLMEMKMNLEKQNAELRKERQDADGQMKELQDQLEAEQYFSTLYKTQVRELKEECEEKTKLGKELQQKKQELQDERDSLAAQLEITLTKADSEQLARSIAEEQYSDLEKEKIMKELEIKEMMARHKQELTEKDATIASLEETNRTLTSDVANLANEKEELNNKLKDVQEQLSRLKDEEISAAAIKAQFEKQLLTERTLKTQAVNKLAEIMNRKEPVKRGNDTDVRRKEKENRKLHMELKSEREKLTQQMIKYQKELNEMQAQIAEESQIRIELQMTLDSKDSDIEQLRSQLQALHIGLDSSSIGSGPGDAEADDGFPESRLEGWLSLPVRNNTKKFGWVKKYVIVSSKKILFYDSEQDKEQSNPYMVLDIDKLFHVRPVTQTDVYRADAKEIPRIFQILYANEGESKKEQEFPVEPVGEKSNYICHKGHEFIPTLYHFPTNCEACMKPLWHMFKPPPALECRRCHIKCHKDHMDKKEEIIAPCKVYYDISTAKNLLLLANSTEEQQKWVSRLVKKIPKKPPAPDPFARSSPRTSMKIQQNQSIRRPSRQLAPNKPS
Rho-associated protein kinase 1 (Homo sapiens), sequence (Q13464 2-1354 limits assumed): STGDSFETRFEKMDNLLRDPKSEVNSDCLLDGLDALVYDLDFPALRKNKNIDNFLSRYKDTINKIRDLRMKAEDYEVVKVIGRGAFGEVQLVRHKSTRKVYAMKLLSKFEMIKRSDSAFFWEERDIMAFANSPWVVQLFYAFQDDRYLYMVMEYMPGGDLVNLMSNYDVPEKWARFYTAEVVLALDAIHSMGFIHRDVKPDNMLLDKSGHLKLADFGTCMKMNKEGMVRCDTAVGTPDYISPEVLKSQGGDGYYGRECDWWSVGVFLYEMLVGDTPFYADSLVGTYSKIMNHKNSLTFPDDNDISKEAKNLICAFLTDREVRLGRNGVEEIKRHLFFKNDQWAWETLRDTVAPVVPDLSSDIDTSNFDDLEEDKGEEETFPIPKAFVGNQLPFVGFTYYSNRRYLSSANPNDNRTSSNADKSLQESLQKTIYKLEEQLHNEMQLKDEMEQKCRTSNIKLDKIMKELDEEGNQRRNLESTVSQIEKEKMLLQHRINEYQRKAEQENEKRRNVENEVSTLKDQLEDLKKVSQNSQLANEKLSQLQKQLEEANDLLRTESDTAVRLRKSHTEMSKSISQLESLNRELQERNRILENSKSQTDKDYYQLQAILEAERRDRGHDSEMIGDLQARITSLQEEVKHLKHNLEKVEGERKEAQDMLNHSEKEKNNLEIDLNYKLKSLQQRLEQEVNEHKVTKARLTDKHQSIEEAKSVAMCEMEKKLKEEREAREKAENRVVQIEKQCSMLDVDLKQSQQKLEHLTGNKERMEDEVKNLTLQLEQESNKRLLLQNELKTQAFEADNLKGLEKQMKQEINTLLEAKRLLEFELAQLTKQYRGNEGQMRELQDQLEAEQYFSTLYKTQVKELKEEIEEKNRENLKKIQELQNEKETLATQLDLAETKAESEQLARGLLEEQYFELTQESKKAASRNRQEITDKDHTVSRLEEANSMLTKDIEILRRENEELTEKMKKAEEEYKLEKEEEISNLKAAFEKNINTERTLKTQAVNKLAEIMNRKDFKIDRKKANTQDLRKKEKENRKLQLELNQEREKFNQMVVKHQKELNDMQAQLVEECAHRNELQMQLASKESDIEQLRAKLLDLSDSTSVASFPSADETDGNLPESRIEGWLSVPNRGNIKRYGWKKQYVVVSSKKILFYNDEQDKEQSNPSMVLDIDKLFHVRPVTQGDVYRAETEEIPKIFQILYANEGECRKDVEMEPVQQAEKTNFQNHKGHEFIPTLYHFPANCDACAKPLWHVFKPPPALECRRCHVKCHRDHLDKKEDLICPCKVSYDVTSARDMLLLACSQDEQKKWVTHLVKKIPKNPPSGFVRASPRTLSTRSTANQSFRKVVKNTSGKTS

With `CN(C)C(=O)O[C@H]1CN[C@H](C#Cc2cc3ncnc(Nc4ccc(OCc5cccc(F)c5)c(Cl)c4)c3s2)C1`, the inhibition in experiment [1] is 1.92%; in experiment [2], 2.56%; in [3], 2.75%; in experiment [4], 2.24%; in experiment [5], 6.88%; in experiment [6] it was -0.06%. Moreover, the inhibition in experiment [7] is 5.82%; in experiment [8], 1.35%; in [9] it was 3.67%; in experiment [10], 1.82%; in [11], 4.25%; in [12], 2.11%. Besides, the inhibition in experiment [13] was determined as 2.54%; in experiment [14] it was 1.95%; in experiment [15], 2.1%; in experiment [16], 0.75%; in experiment [17] it was 1.6%; in [18] it was 0.37%. Also, the inhibition is 3.74% in experiment [19] and 0.96% in experiment [20].

`c1ccc(Nc2ncc(-c3ccccc3)o2)cc1`: the inhibition is 8.41% in [1]; 4.57% in experiment [2]; 8.93% in [3]; 5.37% in [4]; 6.06% in experiment [5]; 3.62% in experiment [6]. The inhibition in experiment [7] amounted to 5.4%; in experiment [8], 2.38%; in experiment [9] it was 3.33%; in [10], 1.88%; in [11] it was 2.73%; in [12], 4.11%. Further, the inhibition in experiment [13] amounted to 2.92%; in experiment [14] it was 2.02%; in experiment [15], 2.37%; in [16] it was 0.46%; in experiment [17], 0.02%; in experiment [18], 3.77%. The results for the inhibition in experiment [19] and in experiment [20] were 3.41% and 2.12%, respectively.

In the case of `Cc1ccc2c(c1)/C(=N/Nc1ccc(S(N)(=O)=O)cc1)C(=O)N2`, the inhibition worked out at 1.97% in experiment [1]; 0.87% in experiment [2]; 1.79% in experiment [3]; 0.26% in experiment [4]; 0.41% in [5]; 0.36% in [6]. Besides, the inhibition in [7] was 3.82%; in [8], -1.58%; in experiment [9], -2.35%; in experiment [10] it was 0.97%; in [11], 2.75%; in experiment [12], -0.99%. For the same compound, the inhibition turned out to be 2.52% in [13]; 0.21% in [14]; 0.22% in [15]; 0.34% in experiment [16]; 2.42% in experiment [17]; 0.05% in experiment [18]. For the same compound, the inhibition in experiment [19] turned out to be 3.92%; in [20], 1.62%.
